This is an account of results in PubChem BioAssay (NCI).

SMILES strings stand for the structures. The panel holds about 83,000 compounds, 20% with a hit somewhere; the sample as a whole holds those more often.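 Compound tested at a single concentration for 48 hours in 96-well plates; a percent growth value below 10 was scored as active.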 A number with no mark means an inactive call. The source made the active and inactive calls.

This experiment relates to HL-60(TB) leukemia. In words: NCI-60 one-dose screen, 48 h (100 = growth as untreated, 0 = no growth, -100 = all killed). The note with it: 10 µM unless noted.
Turning to `O=C1c2cccc3cccc(c23)C(=O)N1CCCCCN1CCN(CCCCCOc2ccc(-c3nc4ccc(N5CCOCC5)cc4[nH]3)cc2)CC1`, the growth was 3.01% (active).

On to `C=C1CCC2C3(C)COC(c4ccccc4)OC3CCC2(C)C1/C=C/C1=CCOC1=O` (stereo unspecified), for which the growth is 0.949% (active).

Regarding `CCCCN1CCN(c2ccc3nc(-c4ccc5nc(-c6ccc(OCC)cc6)[nH]c5c4)[nH]c3c2)CC1`, the growth was 34.3%.

Consider `Oc1ccccc1\C=N/N=C/C=C/c1ccccc1`, for which the growth was 38.5%.

Turning to `COc1ccc(C2=C/C(=C\c3ccc(Cl)cc3)C(=O)N2/N=C/c2ccc(Cl)cc2)cc1`, the growth was 102%.

Regarding `O=C1/C(=C/c2cn(-c3ccccc3)nc2-c2ccccc2)SC(=S)N1CCc1ccccc1`, the growth was 102%.

Consider `COc1ccc(-c2cc(/C=C3\C(=O)Nc4ccc(Cl)cc43)[nH]n2)cc1OC`, for which the growth was 60.2%.

In the case of `COc1ccc(-c2cc(-c3ccc(OC)c(OC)c3)nc(SCCCC(=O)NO)n2)cc1`, the growth was -34.9% (active).

Regarding `CN(C)c1ccc2nc3ccc(=[N+](C)C)cc-3oc2c1`, the growth was -21% (active).

Regarding `OC(CNc1ccnc2cc(Cl)ccc12)CNc1ccnc2cc(Cl)ccc12`, the growth is -5.79% (active).

`Cc1ccc(C2CC(c3nc(-c4ccc(Cl)cc4)oc3C)=NN2C(=O)c2ccncc2)cc1` (stereo unspecified): the growth was 97.7%.

As for `O=S(=O)(N=C1C(Cl)=C(Cl)C(=NS(=O)(=O)c2ccccc2)C(Cl)=C1Cl)c1ccccc1`, the growth was 48.5%.

For `CCOc1ccc(N=C(C)Nc2ccc(OCC)cc2)cc1`, the growth is 76.4%.

For `COc1cc(C(=O)N2CCN(c3ccccc3OC)CC2)c(N)cc1OCCCN1CCN(c2ccccc2OC)CC1`, the growth was 85.3%.

Consider `COC(=O)c1c(C)nc(C)c2c1C(=O)C=C(NCc1ccccc1)C2=O`, for which the growth is 81.8%.

Take `Cc1ccc2nc(NC(=O)CSc3nc(-c4ccccc4)c(C#N)c(=O)n3Cc3ccccc3)sc2c1`: the growth is 100%.

Regarding `N#Cc1c(Oc2ccc([N+](=O)[O-])cc2)nc2sc3cc(Cl)ccc3n2c1=N`, the growth is 151%.

With `CCN(C(=O)c1cc2ccccc2[nH]1)[C@H]1CCC[C@@H](NCc2ccc(OC)cc2)C1`, the growth was 117%.

`O=C(O)c1ccc2c3ccc(C(=O)O)c4c(C(=O)O)ccc(c5ccc(C(=O)O)c1c25)c43`: the growth is 111%.

`C(#Cc1ccccc1C#Cc1ccccn1)c1ccc(OCCCCCCOc2ccc(C#Cc3ccccc3C#Cc3ccccn3)cc2)cc1`: the growth is 14.3%.

As for `CCOC(=O)C1=C(N)Oc2c(sc3c(C)cccc23)C1c1ccc(F)cc1` (stereo unspecified), the growth is -39.3% (active).

For `O=C1c2cccc(NCCN=Cc3ccccc3O)c2C(=O)c2c(NCCN=Cc3ccccc3O)cccc21`, the growth was 31.6%.

For `COc1cc(C2C(C#N)=C(N)Oc3cc(O)ccc32)cc(OC)c1OC` (stereo unspecified), the growth is -26% (active).

For `CC(NNC(C)c1ccccc1)c1ccccc1` (stereo unspecified), the growth is 113%.

Regarding `COC(=O)CNC(=O)[C@]12CCC(C)(C)C[C@H]1C1=CC[C@@H]3[C@@]4(C)Cc5c([nH]c6ccccc56)C(C)(C)[C@@H]4CC[C@@]3(C)[C@]1(C)CC2`, the growth is 76.9%.

For `CCOC(=O)c1c(NC(=O)c2ccccc2)sc2c3c(ccc12)OCN(C)C3`, the growth was -62.5% (active).
